{"source": "the antibiotic and cytotoxicity screens of Wong et al. (2023)", "note": "The whole screen tested about 39,000 compounds, of which about 3,300 (8.5%) were called active. What follows is part of a selection rich in actives, with near analogues and random picks from the rest."}
{"test_system": "HepG2", "assay": "cytotoxicity call (relative viability < 0.9)", "conditions": "10 µM"}
{"compound": "C[C@H](CO)N1C[C@H](C)[C@@H](CN(C)Cc2ccc(Cl)c(Cl)c2)Oc2ccc(NS(=O)(=O)c3ccc(Cl)cc3)cc2CC1=O", "cytotoxicity call": "inactive"}
{"compound": "C[C@@H]1CN([C@H](C)CO)C(=O)Cc2cc(NC(=O)Cn3cnnn3)ccc2O[C@H]1CN(C)C(=O)Nc1ccc2c(c1)OCO2", "cytotoxicity call": "inactive"}
{"compound": "COc1ccc(CN(C)C[C@@H]2OCCCC[C@@H](C)Oc3ccc(NC(=O)NC4CCCCC4)cc3C(=O)N([C@H](C)CO)C[C@@H]2C)cc1", "cytotoxicity call": "inactive"}
{"compound": "C[C@@H]1CN([C@H](C)CO)C(=O)Cc2cc(NS(=O)(=O)c3cn(C)cn3)ccc2O[C@H]1CN(C)Cc1ccc(C(=O)Nc2ccccc2N)cc1", "cytotoxicity call": "inactive"}
{"compound": "COCCN1C[C@H]2[C@@H](OC)CCN(S(=O)(=O)c3cn(C)cn3)[C@H]2C1", "cytotoxicity call": "inactive"}
{"compound": "Cc1noc(C)c1S(=O)(=O)Nc1ccc2c(c1)C(=O)N([C@H](C)CO)C[C@@H](C)[C@@H](CN(C)Cc1ccc(Cl)c(Cl)c1)OCCCC[C@H](C)O2", "cytotoxicity call": "active"}
{"compound": "C[C@@H]1CCCCO[C@@H](CN(C)CC2CCCCC2)[C@@H](C)CN([C@H](C)CO)C(=O)c2cc(NS(=O)(=O)c3ccc(F)cc3)ccc2O1", "cytotoxicity call": "active"}
{"compound": "O=C1c2c(O)cccc2Cc2cccc(O)c21", "cytotoxicity call": "inactive"}
{"compound": "CCCCCCCCCCCCCCCCOP(=O)([O-])OCC[N+](C)(C)C", "cytotoxicity call": "inactive"}
{"compound": "C[C@@H]1CN([C@@H](C)CO)C(=O)c2cc(/C=C/c3ccccc3)cnc2O[C@H]1CN(C)C(=O)c1cnccn1", "cytotoxicity call": "inactive"}
{"compound": "COc1ccc(S(=O)(=O)Nc2ccc3c(c2)C(=O)N([C@@H](C)CO)C[C@H](C)[C@H](CN(C)Cc2ccc(Oc4ccccc4)cc2)O3)cc1", "cytotoxicity call": "inactive"}
{"compound": "O=C(Cc1ccncc1)NCC[C@@H]1CC[C@@H](NC(=O)C2CCOCC2)[C@H](CO)O1", "cytotoxicity call": "inactive"}
{"compound": "O=C(NCC1(c2nc(-c3ccccc3)cs2)CCOCC1)c1cccc(-c2noc(C(F)(F)F)n2)c1", "cytotoxicity call": "inactive"}
{"compound": "CCCn1c(=O)c(C)cn2nc(N)nc12", "cytotoxicity call": "inactive"}
{"compound": "COCC(=O)N1[C@H](C(=O)NCc2ccccc2)[C@@H](CO)[C@@H]2Cn3c(cccc3=O)[C@@H]21", "cytotoxicity call": "inactive"}
{"compound": "C[C@@H]1CN([C@@H](C)CO)C(=O)c2cccc(NC(=O)Nc3ccc(F)cc3)c2O[C@@H]1CN(C)Cc1ccc(Oc2ccccc2)cc1", "cytotoxicity call": "inactive"}
{"compound": "COc1ccc(S(=O)(=O)N(C)C[C@H]2Oc3ccc(NC(=O)CCN4CCOCC4)cc3C(=O)N([C@@H](C)CO)C[C@@H]2C)cc1", "cytotoxicity call": "inactive"}
{"compound": "C[C@@H]1CCCCO[C@H](CN(C)C(=O)NC2CCCCC2)[C@H](C)CN([C@H](C)CO)C(=O)c2cc(NS(=O)(=O)c3ccc(F)cc3)ccc2O1", "cytotoxicity call": "active"}
{"compound": "C[C@@H]1CN([C@@H](C)CO)C(=O)c2cccc(NS(=O)(=O)c3ccccc3)c2O[C@@H]1CN(C)Cc1ccc(-c2ccccc2)cc1", "cytotoxicity call": "inactive"}
{"compound": "O=C(O)/C=C\\C(=O)NCc1ccccc1", "cytotoxicity call": "inactive"}
{"compound": "COc1cc(O)c2c(=O)cc(C)oc2c1CC=C(C)C", "cytotoxicity call": "inactive"}
{"compound": "C[C@H](CO)N1C[C@H](C)[C@@H](CN(C)Cc2ccc(C(F)(F)F)cc2)Oc2ccc(NC(=O)Nc3ccccc3)cc2CC1=O", "cytotoxicity call": "inactive"}
{"compound": "Cc1ccc2sc(C)nc2c1", "cytotoxicity call": "inactive"}
{"compound": "COCc1cc(C)nc(N)c1C#N", "cytotoxicity call": "inactive"}
{"compound": "C[C@H](CO)N1C[C@H](C)[C@H](CN(C)C(=O)NC2CCCCC2)OCCCC[C@H](C)Oc2ccc(NC(=O)Cc3ccccc3)cc2C1=O", "cytotoxicity call": "inactive"}
{"compound": "COc1ccc(-c2coc3c(OC)c(OC)cc(O)c3c2=O)cc1", "cytotoxicity call": "inactive"}
{"compound": "Cc1cc(C(=O)Nc2cccc3c2O[C@@H](CN(C)C(=O)Nc2c(C)noc2C)[C@@H](C)CN([C@@H](C)CO)C3=O)n(C)n1", "cytotoxicity call": "inactive"}
{"compound": "C[C@H](CO)N1C[C@H](C)[C@H](CN(C)S(=O)(=O)c2ccc(C#N)cc2)Oc2ncc(-c3ccc(F)cc3)cc2C1=O", "cytotoxicity call": "inactive"}
{"compound": "C[C@@H]1CN([C@H](C)CO)C(=O)c2cccc(NS(=O)(=O)c3cccs3)c2O[C@@H]1CN(C)Cc1ccncc1", "cytotoxicity call": "inactive"}
{"compound": "COc1ccc(C#Cc2ccc3c(c2)O[C@H](CN(C)S(=O)(=O)c2ccccc2F)[C@@H](C)CN([C@H](C)CO)S3(=O)=O)cc1", "cytotoxicity call": "inactive"}
{"compound": "C[C@@H]1CN([C@@H](C)CO)C(=O)c2cc(NC(=O)NC3CCCCC3)ccc2O[C@@H](C)CCCCO[C@@H]1CN(C)C(=O)Nc1ccccc1", "cytotoxicity call": "inactive"}
{"compound": "C[C@@H]1CN([C@H](C)CO)C(=O)c2cc(NC(=O)CCC(F)(F)F)ccc2O[C@@H](C)CCCCO[C@@H]1CN(C)Cc1ccc(Cl)c(Cl)c1", "cytotoxicity call": "active"}
{"compound": "O=C(C[C@H]1CC[C@@H](NC(=O)c2cnccn2)[C@H](CO)O1)NCc1ccccc1F", "cytotoxicity call": "inactive"}
{"compound": "COc1ccc(-c2c(O)c3c(OC)c4c(cc3oc2=O)OC(C)(C)C=C4)cc1", "cytotoxicity call": "inactive"}
{"compound": "CC[C@H]1OC(=O)[C@H](C)[C@@H](O[C@H]2C[C@@](C)(OC)[C@@H](O)[C@H](C)O2)[C@H](C)[C@@H](O[C@@H]2O[C@H](C)C[C@H](N(C)C)[C@H]2O)[C@](C)(O)C[C@@H](C)C(=O)[C@H](C)[C@@H](O)[C@]1(C)O", "cytotoxicity call": "active"}
{"compound": "C[C@@H]1CN([C@@H](C)CO)C(=O)c2cc(NC(=O)Nc3ccc(C(F)(F)F)cc3)ccc2O[C@@H](C)CCCCO[C@@H]1CN(C)C(=O)NC1CCCCC1", "cytotoxicity call": "inactive"}
{"compound": "C[C@H]1CN([C@@H](C)CO)C(=O)c2cccc(NC(=O)c3ccc(-c4nccs4)cc3)c2O[C@H]1CN(C)C(=O)Nc1cccc2ccccc12", "cytotoxicity call": "inactive"}
{"compound": "C[C@@H]1CCCCO[C@@H](CN(C)Cc2ccc3c(c2)OCO3)[C@@H](C)CN([C@@H](C)CO)C(=O)c2cc(NC(=O)Nc3ccccc3)ccc2O1", "cytotoxicity call": "active"}
{"compound": "C[C@@H]1CN([C@H](C)CO)C(=O)c2cc(Br)cnc2O[C@@H]1CN(C)Cc1ccc2c(c1)OCO2", "cytotoxicity call": "inactive"}
{"compound": "C[C@@H]1CCCCO[C@@H](CN(C)C(=O)Nc2cccc3ccccc23)[C@H](C)CN([C@H](C)CO)C(=O)c2cc(NC(=O)C3CCCCC3)ccc2O1", "cytotoxicity call": "active"}
{"compound": "C=CCN1C(=O)[C@@]2(O[C@@H](CCO)[C@H]([Si](C)(C)c3ccc(OC)cc3)[C@H]2C)c2cc(N(C=O)c3ccccc3)ccc21", "cytotoxicity call": "active"}
{"compound": "Cc1ccc(S(=O)(=O)Nc2ccc3c(c2)C(=O)N([C@H](C)CO)C[C@H](C)[C@H](CN(C)C(=O)Nc2c(C)noc2C)OCCCC[C@@H](C)O3)cc1", "cytotoxicity call": "inactive"}
{"compound": "CCCN(C)C[C@@H]1OCCCC[C@@H](C)Oc2ccc(NC(=O)Nc3c(C)noc3C)cc2C(=O)N([C@H](C)CO)C[C@@H]1C", "cytotoxicity call": "inactive"}
{"compound": "C[C@@H]1CN([C@@H](C)CO)S(=O)(=O)c2ccc(C#CC3(O)CCCC3)cc2O[C@H]1CN(C)C(=O)Cc1ccncc1", "cytotoxicity call": "inactive"}
{"compound": "O=C(Nc1ccc(Oc2ccc(Cl)cc2)c(Cl)c1)c1cc(I)cc(I)c1O", "cytotoxicity call": "active"}
{"compound": "C[C@@H]1CN([C@H](C)CO)C(=O)c2cccc(NC(=O)Nc3ccc(C(F)(F)F)cc3)c2O[C@@H]1CN(C)Cc1ccc(C(F)(F)F)cc1", "cytotoxicity call": "active"}
{"compound": "C[C@H](CO)N1C[C@H](C)[C@H](CN(C)C(=O)c2ccccc2)OCCCC[C@H](C)Oc2ccc(NC(=O)Cc3ccccc3)cc2C1=O", "cytotoxicity call": "inactive"}
{"compound": "C[C@@H]1CN([C@H](C)CO)C(=O)c2cc(NS(=O)(=O)c3ccc(Cl)cc3)ccc2O[C@@H](C)CCCCO[C@H]1CN(C)C(=O)Nc1ccc(F)cc1", "cytotoxicity call": "active"}
{"compound": "Cc1noc(C)c1S(=O)(=O)Nc1ccc2c(c1)C(=O)N([C@H](C)CO)C[C@H](C)[C@@H](CN(C)Cc1ccc(Cl)c(Cl)c1)OCCCC[C@@H](C)O2", "cytotoxicity call": "inactive"}
{"compound": "C[C@@H]1CCCCO[C@@H](CN(C)C(=O)CCCN(C)C)[C@@H](C)CN([C@@H](C)CO)C(=O)c2cc(N(C)C)ccc2O1", "cytotoxicity call": "inactive"}
{"compound": "C[C@@H]1CCCCO[C@@H](CN(C)Cc2ccc3c(c2)OCO3)[C@H](C)CN([C@H](C)CO)C(=O)c2cc(NC(=O)Nc3ccc(F)cc3)ccc2O1", "cytotoxicity call": "active"}
{"compound": "C[C@H]1CN([C@@H](C)CO)C(=O)c2c(c3ccccc3n2C)-c2ccccc2CO[C@@H]1CN(C)Cc1ccc(Cl)c(Cl)c1", "cytotoxicity call": "inactive"}
{"compound": "O=C1c2ccccc2[C@](Cc2ccccc2I)(C(=O)O)[C@H](c2ccc(CO)cc2)N1C1CCCCC1", "cytotoxicity call": "inactive"}
{"compound": "COc1ccc(CN(C)C[C@@H]2OCCCC[C@@H](C)Oc3ccc(NS(=O)(=O)c4ccc(F)cc4)cc3C(=O)N([C@H](C)CO)C[C@H]2C)cc1", "cytotoxicity call": "inactive"}
{"compound": "Cn1cnc2c1c(=O)[nH]c(=O)n2C", "cytotoxicity call": "inactive"}
{"compound": "CCCN(C)C[C@H]1OCCCC[C@@H](C)Oc2ccc(NC(=O)Nc3c(C)noc3C)cc2C(=O)N([C@H](C)CO)C[C@@H]1C", "cytotoxicity call": "inactive"}
{"compound": "Cc1cn(CCN2CCN(c3ccccc3-c3cc(C#N)cc(C(=O)NCCCN4CCCC4)c3)CC2)c2ccccc12", "cytotoxicity call": "active"}
{"compound": "C[C@@H]1CN([C@H](C)CO)C(=O)Cc2cc(NC(=O)Nc3ccc(F)cc3)ccc2O[C@H]1CN(C)Cc1ccc(C(F)(F)F)cc1", "cytotoxicity call": "active"}
{"compound": "COc1ccc(NC(=O)N(C)C[C@@H]2OCCCC[C@@H](C)Oc3ccc(NC(=O)NC4CCCCC4)cc3C(=O)N([C@@H](C)CO)C[C@@H]2C)cc1", "cytotoxicity call": "inactive"}
{"compound": "C[C@H](CO)N1C[C@H](C)[C@H](CN(C)Cc2ccccc2)OCCCC[C@H](C)Oc2ccc(NS(=O)(=O)c3cccs3)cc2C1=O", "cytotoxicity call": "inactive"}
{"compound": "Nc1ccccc1CO", "cytotoxicity call": "active"}
